Rows were chosen to be rich in hits. Some 18% of all compounds tested hit in one or more screens of this group.
DT40 TDP1 CPT – DT40-hTDP1 cell growth loss with CPT; 420,000 compounds, 12% hits; chicken DT40 Tdp1-/-;hTDP1 cells + 20 nM CPT, ATP luminescence, 48 h; AID 686979; Potency, µM (series often up to 46.2 µM), for inactives: top-dose activity change, negative = growth inhibition, usual class: inhibitors; note: potency is the fitted concentration of half-maximal effect; % is set by controls: 0 for no effect and ±100 for the full control effect; nearly all actives have a fitted effect of over 55% in size
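Cell growth measured by CellTiter-Glo luminescence after a minimum 48 h, 37 C compound exposure with 20 nM CPT in Tdp1-knockout DT40 cells stably expressing hTDP1, seeded 400/well; qHTS titration format.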
TGFb SMAD3 inh – inhibitors of TGF-b signaling | HepG2 CAGA-GFP TGF-b/SMAD3 reporter, GFP fluorescence, 18 h; TGF-beta stimulated, 500 pg/mL final | Potency, µM (titrated, usually from 46.1 µM), without a hit: top-dose activity, negative = inhibition, most hits filed as inhibitors | 410,000 compounds, 1.2% hits; note: potency is the fitted concentration of half-maximal effect; % is set by controls: 0 for no effect and ±100 for the full control effect; nearly all actives have a fitted effect of over 65% in size
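Per well, imaged GFP fluorescence of HEPG2 CAGA-GFP cells gives the signal; cells get compound, then TGF-beta (500 pg/mL final), 18 h at 37 degrees C; %Activity versus -TGF-beta and +DMSO controls.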
IL-1B inflam inh – inflammasome signaling inhibition, IL-1 beta readout. THP-1 LPS/ATP IL-1B secretion, AlphaLISA, 16 h; active compounds read low. activity change, % at 57.5 µM. 360,000 compounds, 4.7% hits; in the data active = activity change below about -50%; inconclusive = mostly about -30% to -49%; note: % is set by controls: 0 for no effect and ±100 for the full control effect
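THP-1 cells pretreated 1 hr with compounds (up to 57.5 uM final), then stimulated with LPS (250 ng/mL final) plus ATP (1.25 mM final); secreted IL-1B measured by AlphaLISA after 16 hr, decreased signal indicating inhibition.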
TDP1 inh – blocks human tyrosyl-DNA phosphodiesterase 1 | Q9NUW8 | recombinant TDP1, AlphaScreen DNA substrate cleavage | Potency, µM (doses to about 130 µM), for the others: at the highest dose activity change, negative = inhibition, usual class: inhibitors | 350,000 compounds, 0.28% hits | AID 485290; note: potency is the fitted concentration of half-maximal effect; % is set by controls: 0 for no effect and ±100 for the full control effect; nearly all actives have a fitted effect of over 40% in size
Target sequence (Q9NUW8 whole entry, looked up): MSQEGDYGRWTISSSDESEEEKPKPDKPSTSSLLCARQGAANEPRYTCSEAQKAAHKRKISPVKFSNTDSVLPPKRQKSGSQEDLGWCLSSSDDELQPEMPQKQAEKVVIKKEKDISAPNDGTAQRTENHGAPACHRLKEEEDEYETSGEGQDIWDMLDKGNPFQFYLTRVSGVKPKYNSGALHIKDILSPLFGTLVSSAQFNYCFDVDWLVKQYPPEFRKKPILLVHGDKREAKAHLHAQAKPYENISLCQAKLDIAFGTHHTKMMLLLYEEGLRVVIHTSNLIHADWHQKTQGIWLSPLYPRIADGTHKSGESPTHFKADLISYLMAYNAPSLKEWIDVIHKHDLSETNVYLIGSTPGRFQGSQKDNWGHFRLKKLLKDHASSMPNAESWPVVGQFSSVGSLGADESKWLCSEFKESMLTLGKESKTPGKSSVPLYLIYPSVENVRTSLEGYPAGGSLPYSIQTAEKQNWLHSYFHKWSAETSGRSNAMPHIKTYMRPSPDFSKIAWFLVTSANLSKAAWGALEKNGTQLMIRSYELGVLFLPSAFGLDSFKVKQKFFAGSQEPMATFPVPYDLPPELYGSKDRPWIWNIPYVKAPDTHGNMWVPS
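AlphaScreen read-out: signal falls as enzyme removes the 3' tyrosine-FITC from a 5'-biotinylated DNA oligo (15 nM, 5 min, RT). Enzyme was E. coli-made recombinant Tdp1 at 1 nM, exposed to compound for 15 min beforehand; beads 10 ug/ml, 10 min.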
TDP1 cell noCPT – qHTS for Inhibitors of human tyrosyl-DNA phosphodiesterase 1 (TDP1): qHTS in cells in absence of CPT. DT40 Tdp1-/- hTDP1 cells, no CPT, ATP luminescence, 48 h. 420,000 compounds, 15% hits. Potency, µM (doses to about 46.2 µM), without a hit: top-dose activity change, negative = growth inhibition, hits mostly inhibitors; note: potency is the fitted concentration of half-maximal effect; % is set by controls: 0 for no effect and ±100 for the full control effect; nearly all actives have a fitted effect of over 55% in size
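Growth of hTDP1-complemented DT40 Tdp1-knockout cells is measured by ATP luminescence after at least 48 hr compound exposure at 37 °C, with DMSO substituting for the 20 nM CPT used in the parallel screen.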
HepG2 tox – counter-screen for TGF-b inhibitors: cytotoxicity in HepG2 cells. HepG2 CAGA-GFP viability, ATP luminescence, 18 h. Potency, µM (highest dose often 46.1 µM), for inactives: at the top dose activity change, negative = cytotoxicity, hits mostly cytotoxic. 410,000 compounds, 0.76% hits; note: potency is the fitted concentration of half-maximal effect
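CellTiter-Glo luminescence gave cytotoxicity after 18 hours at 37 degrees C. The cells were HepG2 CAGA-GFP in 1% FBS DMEM, stimulated with 500 pg/mL TGF-beta after compound addition. %Activity was normalised to no-cell wells (complete cell-killing) and DMSO (no toxicity), and curves were fitted and classified.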
Numbers without * were called inactive; ? = inconclusive; nt = no result shown; ! = not active in a repeat; [ ] = remark or other dose. Unless noted, calls come from the whole dose curve; as a rule, active = well fitted curve in the direction sought with a large enough effect; inconclusive = small, poorly fitted or top-dose-only effect, or another doubt; inactive = no such curve, though single readings can be large; an effect the other way counts as inactive or inconclusive.

SMILES | DT40 TDP1 CPT | TGFb SMAD3 inh | IL-1B inflam inh | TDP1 inh | TDP1 cell noCPT | HepG2 tox
CC(C)OCCCNC(=O)c1c2c(nc3ccccc13)C(=O)N(C1CCCCC1)C2 | -22% | 15% | nt | 10% | -23% | -2%
Cc1ccc(NC(=O)Cn2c(=O)n(CCCCC(=O)NCc3ccc4c(c3)OCO4)c(=O)c3ccccc32)cc1 | -25% | 0% | nt | -4% | -2% | 5%
COc1cc(=O)n2c(c1C(=O)N1CCc3ccccc3C1)CCN(Cc1ccc(CO)o1)CC2 | 12% | nt | nt | nt | -6% | nt
CCO[C@H]1OC(C(=O)N2CCN(Cc3ccc4c(c3)OCO4)CC2)=C[C@@H](C2CCCCC2)[C@@H]1CCCO | 15µM* | ? | 5 | 8% | 16µM* | 6%
CC(=O)c1cccc(NC(=O)COc2nsnc2N2CCOCC2)c1 | ? | 6% | 12 | -3% | ? | 2%
CC(C)c1ccc(Nc2nc(Cl)nc(NCc3ccco3)n2)cc1 | ? | -19% | 21 | 4% | ? | -34%
CCCN(N=Nc1cccc([N+](=O)[O-])c1)c1cccc([N+](=O)[O-])c1 | ? | -7% | -51* | 5% | ? | -21%
O=C(CNS(=O)(=O)/C=C/c1ccccc1)OCC(=O)N1CCC(Cc2ccccc2)CC1 | -11% | 0% | -84* | 4% | -29% | 0%
CCSc1ncc(Cl)c(C(=O)Nc2cccc(Cl)c2)n1 | 10µM* | -19% | nt | -4% | ? | -8%
CCN(CC(=O)Nc1ccc2c(c1)OCCO2)C(=O)c1cc(S(=O)(=O)N2CCOCC2)ccc1F | 1% | 0% | -1 | 0% | -2% | 0%
Fc1ccccc1NC(=S)NNc1ncc(C(F)(F)F)cc1Cl | ? | ? | -20 | 11% | 23µM* | -38%
COc1cc(C)nc(N(Cc2ccccc2)S(=O)(=O)c2ccccc2)n1 | ? | 4% | -15 | -5% | ? | -18%
O=C(Nc1cccc(OC(F)(F)F)c1)C1Cc2c(-c3ccco3)ccnc2O1 (centres undefined) | ? | 17% | -21 | nt | 18µM* | -4%
COc1ccc(OC)c(NS(=O)(=O)c2ccc(N3CCCC3=O)cc2)c1 | 0.52µM* | -33% | 63 | 2% | 0.37µM* | -3%
CC(=O)Nc1nc(-c2ccc(-c3ccccc3)cc2)cs1 | -22% | 1% | -2 | nt | -8% | 8%
NC(=O)c1ccccc1NC(=O)/C=C/c1c(Cl)cccc1Cl | ? | 1% | -22 | -4% | 18µM* | -33%
CCOC(=O)C1(Cc2ccccc2C(F)(F)F)CCN(C2CCN(C(C)C)CC2)CC1 | 23µM* | -10% | 13 | -3% | 23µM* | -45%
CCCCN(CCCC)CCCN1CC(=O)N2[C@@H](Cc3c([nH]c4ccccc34)C2(C)C)C1=O | ? | 19% | -74* | nt | -15% | 3%
COc1cc(CN2C[C@@H](CO)O[C@@H](n3cnc4c(N5CCN(c6ccccc6)CC5)ncnc43)C2)cc(OC)c1OC | 18µM* | -18% | -8 | nt | 15µM* | -15%
Cc1ccc(S(=O)(=O)NCCC(=O)OCC(=O)N(Cc2ccccc2)C(C)(C)C)cc1 | -27% | 5% | -6 | nt | ? | -11%
CCc1ccc(N(CC(=O)NC)S(C)(=O)=O)cc1 | -7% | 14% | 7 | 0% | -2% | -1%
CCN1C(=O)/C(=C2/C=CC=CN2C)SC1=S | -6% | 0% | 0 | 7% | -9% | -40%
O=C(Nc1nnc(-c2cccs2)s1)C1CC1 | 18% | 13% | 14 | -2% | -1% | 1%
CCOc1ccc(Oc2cc(NC(=O)c3ccco3)cc([N+](=O)[O-])c2)cc1 | -22% | ? | -18 | 2% | 16µM* | -22%
COc1ccc(NC(=O)CN(C)S(=O)(=O)c2ccc3[nH]c4c(c3c2)CCCC4)cc1OC | ? | ? | nt | 2% | 16µM* | -26%
SMILES | DT40 TDP1 CPT | TGFb SMAD3 inh | IL-1B inflam inh | TDP1 inh | TDP1 cell noCPT | HepG2 tox
N#C/C(=C\c1ccc(O)c(O)c1)C(=O)N1CCCC1 | ? | -6% | 31 | 3% | 13µM* | -28%
CCN(CC)S(=O)(=O)c1cc(NC(=O)C(=O)c2c(-c3ccccc3)cc3ccccn23)ccc1C | 21µM* | -30% | 2 | 6% | 23µM* | -9%
COc1ccccc1N1CCN(C(=O)C2CCN(S(=O)(=O)c3cccs3)CC2)CC1 | 16µM* | -8% | nt | 0% | 21µM* | -22%
Cn1c(-c2ccccc2)c(Sc2ccccc2)c2cc(-c3ccc4cc[nH]c4c3)ccc21 | ? | nt | 35 | nt | 23µM* | nt
CC1(C)CC(=O)C2=C(C1)N=C1c3ccccc3C(=O)C1C2c1ccc(Cl)cc1 (centres undefined) | ? | ? | -60* | 5% | ? | -10%
O=C(Cn1cnc2onc(-c3ccc(F)cc3)c2c1=O)Nc1cccc(C(F)(F)F)c1 | 23µM* | ? | nt | 2% | 21µM* | -95%
COc1ccc(C(C(=O)NC2CCCC2)N(C(=O)c2ccoc2C)c2cc(C)cc(C)c2)cc1 (centres undefined) | 26µM* | -10% | ? | -10% | 29µM* | -22%
O=C(NCc1ccc(Cl)cc1)c1cc(S(=O)(=O)N2CCCCC2)c[nH]1 | ? | ? | ? | 5% | ? | 4%
CCOC(=O)c1cc2c(=O)n3ccccc3nc2n(Cc2ccco2)c1=NC(=O)c1ccccc1OC | 16µM* | 6% | ? | 79µM*! | 13µM* | 8%

Screens: PubChem BioAssay, National Center for Advancing Translational Sciences (NCATS)
